{"source": "paper PMC4552634", "about": "“A New Set of Chemical Starting Points with Plasmodium falciparum Transmission-Blocking Potential for Antimalarial Drug Discovery” (PLoS ONE, 2015)", "note": "Screen size: about 13,000 compounds; about 3,200 (25%) showed an effect of 50% or more. The list shows a part of the results.", "data": [{"tested_on": "P. falciparum stage V gametocytes", "parameters": "BacTiter-Glo ATP luminescence viability of purified stage V gametocytes in 384-well plates, per cent inhibition versus DMSO", "settings": "48 h, 5 µM; inhibitor", "units": {"% Inhibition": "%"}, "values": [{"molecule": "COc1ccc2c(c1)CC(C)(C)NC2CCCCCCCCC1NC(C)(C)Cc2cc(OC)ccc21", "note": "(stereo not shown) [TCMDC-137935]", "% Inhibition": 92.87}, {"molecule": "CCCc1c(C(=O)NC2CCC(CN3CCC(c4c[nH]c5ccccc45)CC3)CC2)cnn1-c1c(Cl)cc(Cl)cc1Cl", "note": "(stereo not shown) [TCMDC-140423]", "% Inhibition": 74.19}, {"molecule": "CN(C)CCCOc1ccc(CCNCc2cccc(Oc3ccc(Cl)cc3)c2)cc1", "note": "[TCMDC-140092]", "% Inhibition": 79.59}, {"molecule": "CN1CCN(c2cc3c(cc2Cl)CCN3C(=O)Cc2ccc(Cl)c(NC(=O)Nc3cccc(C#N)c3)c2)CC1", "note": "[TCMDC-139474]", "% Inhibition": 3.911}, {"molecule": "O=C(C=Cc1ccccc1O)N1CCC(CN2CCC(c3c[nH]c4ccccc34)CC2)CC1", "note": "[TCMDC-139912]", "% Inhibition": -49.08}, {"molecule": "COc1ccc2nccc([C@@H](O)CN3CCC(NC(=O)c4cc5c(F)cc(F)cc5[nH]4)CC3)c2n1", "note": "[TCMDC-134945]", "% Inhibition": -17.57}, {"molecule": "COc1cc2c(cc1N(C(C)C)S(=O)(=O)c1sc3ccc(Cl)cc3c1C)CCNCC2", "note": "[TCMDC-141465]", "% Inhibition": 91.42}, {"molecule": "Cc1cccc2nc(-c3ccc(-c4cccc(CNCCNC(=O)c5ccnn5C)c4)cc3)[nH]c12.O=C(O)C(F)(F)F", "note": "[TCMDC-133011]", "% Inhibition": 85.89}, {"molecule": "CN(C)c1c(CNCCCCCCNCc2ccc3ccccc3c2N(C)C)ccc2ccccc12", "note": "[TCMDC-137834]", "% Inhibition": 115.6}, {"molecule": "O=c1cc(NCCCNCc2ccc(C(F)(F)F)c(F)c2)[nH]c2ccccc12", "note": "[TCMDC-139428]", "% Inhibition": -42.45}, {"molecule": "CC(=O)c1ccc2cc(C(=O)NC3CCC(CCN4CCc5ccc(-c6noc(C)n6)cc5CC4)CC3)[nH]c2c1", "note": "(stereo not drawn) [TCMDC-140072]", "% Inhibition": -66.89}, {"molecule": "COc1ccc2nccc([C@@H](O)CN3CCC(NC(=O)COc4nc(SCc5ccc(F)cc5)nc5c4CCC5)CC3)c2c1", "note": "[TCMDC-141132]", "% Inhibition": -0.4192}, {"molecule": "O=C(Nc1ccc(Cl)c(Cl)c1)N1CCC(CNCc2cccc([N+](=O)[O-])c2)CC1", "note": "[TCMDC-141279]", "% Inhibition": 18.17}, {"molecule": "CC(C)(C)c1ccc(CN2CCC(NC(=O)c3ccc(-c4cccc(C(F)(F)F)c4)s3)CC2)cc1", "note": "[TCMDC-134348]", "% Inhibition": -9.273}, {"molecule": "O=C(Nc1ccc(N2CCN(C(=O)/C=C/c3ccccc3)CC2)c(Cl)c1)c1ccc([N+](=O)[O-])o1", "note": "[TCMDC-125229]", "% Inhibition": 0.8671}, {"molecule": "O=C(/C=C/c1ccc(Cl)c(Cl)c1)NCCCCCN1CCC(NC(=O)c2ccc(F)cc2)CC1", "note": "[TCMDC-135840]", "% Inhibition": 0.6546}, {"molecule": "Cc1cccc(CN2CCCN(Cc3ccc(C(=O)Nc4ccc(C)c(F)c4)cc3)CC2)c1", "note": "[TCMDC-136396]", "% Inhibition": -4.425}, {"molecule": "CN1CCC(Oc2cc(NC(=O)Nc3ccc(-c4ccncc4)c(Cl)c3)ccc2Cl)CC1", "note": "[TCMDC-139205]", "% Inhibition": 28.36}, {"molecule": "COc1ccc(C(C(=O)NC2CCN(C[C@H](O)c3ccnc4ccc(OC)cc34)CC2)N2CCc3ccccc3C2)cc1", "note": "(stereo partly shown) [TCMDC-140986]", "% Inhibition": 7.291}, {"molecule": "c1ccc(C2CCC(N3CCC(N4CCCC4)CC3)CC2)cc1", "note": "(stereo not shown) [TCMDC-124349]", "% Inhibition": 3.112}, {"molecule": "COc1cccc(C(=O)NC(NC(=S)Nc2ccc(OC)cc2[N+](=O)[O-])C(Cl)(Cl)Cl)c1", "note": "(stereo not shown) [TCMDC-124141]", "% Inhibition": 23.91}, {"molecule": "CC(C)Nc1nc(NCCc2cnc[nH]2)nc(NCc2ccc(Cl)c(Cl)c2)n1", "note": "[TCMDC-139747]", "% Inhibition": 6.944}, {"molecule": "COc1ccc(-c2onc(C(F)(F)F)c2-c2ccc(Br)cc2)c(O)c1", "note": "[TCMDC-125235]", "% Inhibition": 3.062}, {"molecule": "COc1ccc2nc(C)cc(NC3Cc4ccccc4C3)c2c1.Cl", "note": "[TCMDC-138978]", "% Inhibition": 40.25}, {"molecule": "COc1ccc(-c2cnc3ccc(NC4CCC(O)CC4)nn23)cn1", "note": "(stereo not drawn) [TCMDC-136694]", "% Inhibition": 36.86}, {"molecule": "Cc1cc(OCCCN2CCC(NS(=O)(=O)c3cccc(Br)c3)C2)c2ccccc2n1", "note": "(stereo not shown) [TCMDC-136283]", "% Inhibition": -24.53}, {"molecule": "CC(C)(C)c1nn(-c2ccc(Cl)cc2)c2[nH]c(=O)c(CNCc3ccc4c(c3)OCO4)cc12", "note": "[TCMDC-136662]", "% Inhibition": 74.56}, {"molecule": "CC(Nc1ncc(-c2ccsc2)c(-c2nccs2)n1)c1ccc2c(c1)OCCO2", "note": "(stereo not shown) [TCMDC-125367]", "% Inhibition": -15.14}, {"molecule": "Cc1cccc2nc(-c3ccc(-c4ccc(CNCCNC(=O)c5ccnn5C)cc4)cc3)[nH]c12.O=C(O)C(F)(F)F", "note": "[TCMDC-133017]", "% Inhibition": 85.49}, {"molecule": "COc1ccc2c(c1)OC(C)(C)CC2=NOS(=O)(=O)c1ccc(C)cc1", "note": "[TCMDC-131772]", "% Inhibition": -0.3703}, {"molecule": "CC(=O)Nc1nc(N)c2c(ccc3c2ccn3CC(C)C)n1", "note": "[TCMDC-137971]", "% Inhibition": 0.8169}, {"molecule": "Cc1noc(C)c1-c1cccc(CNCc2ccc(-c3cccc(-c4nc5ccccc5[nH]4)c3)cc2)c1.O=C(O)C(F)(F)F", "note": "[TCMDC-132565]", "% Inhibition": -39.99}, {"molecule": "NC(N)=Nc1nc(-c2cccc(NC(=O)Cc3ccccc3)c2)cs1", "note": "[TCMDC-139599]", "% Inhibition": 13.87}, {"molecule": "CC(Cc1ccc(COc2ccc(CC(CO)NCCc3cccc(Cl)c3)cc2)cc1)NCCc1cccc(Cl)c1", "note": "(stereo not shown) [TCMDC-139844]", "% Inhibition": 116.5}, {"molecule": "CN1CCN(CC(=O)Nc2cccc(-c3cccc(-c4nc5ccc(F)cc5[nH]4)c3)c2)CC1", "note": "[TCMDC-136974]", "% Inhibition": 72.37}, {"molecule": "COc1cccc(CNC(=O)[C@H]2CNCCN2C(=O)CCCc2ccccc2)c1", "note": "[TCMDC-141271]", "% Inhibition": 37.6}, {"molecule": "NCC(=O)NC12CC3CC(CC(C3)C1)C2", "note": "[TCMDC-131419]", "% Inhibition": -2.875}, {"molecule": "O=C(Nc1ccc(C(F)(F)F)cc1)c1cccc(S(=O)(=O)NCC2CCCN(CC3CCCCC3)C2)c1", "note": "(stereo not shown) [TCMDC-133673]", "% Inhibition": -19.66}, {"molecule": "CCN(CC)CCNC(=O)/C(=C/C=C/c1cc2cc(Cl)c(Cl)cc2[nH]1)OC", "note": "[TCMDC-139013]", "% Inhibition": -18.02}, {"molecule": "CC(C)NC(=O)c1cccc(-c2cccc(OCCN3CCSCC3c3ccccc3)c2)c1", "note": "(stereo not drawn) [TCMDC-134384]", "% Inhibition": 34.28}, {"molecule": "CN(C)C(=O)CN1CCN(c2ncnc(N3CCc4c([nH]c5ccccc45)[C@@H]3c3ccc4c(c3)CCO4)n2)CC1", "note": "[TCMDC-138571]", "% Inhibition": 5.552}, {"molecule": "CC(O)C1CCCCN1C(=O)c1ccc(-c2ccc(-c3nc4cc(F)ccc4[nH]3)cc2)cc1", "note": "(stereo not drawn) [TCMDC-132338]", "% Inhibition": 65.53}, {"molecule": "CC(C)(C)C1CCC(C(=O)c2ccc3ccccc3c2O)CC1", "note": "(stereo not drawn) [TCMDC-137495]", "% Inhibition": 11.22}, {"molecule": "CCOc1ccc(NC(C)=O)c(O)c1", "note": "[TCMDC-125851]", "% Inhibition": 13.93}, {"molecule": "CN(C)Cc1ccc2nc(-c3cccc(Cc4cc(Cl)ccc4OCc4ccc(Cl)cc4F)n3)[nH]c2c1", "note": "[TCMDC-136892]", "% Inhibition": 34.33}, {"molecule": "O=C(NCC1CCC(C(=O)NCCN2CCCCC2)CC1)c1ccc(O)c(-c2ccc(Cl)c(Cl)c2)c1", "note": "(stereo not drawn) [TCMDC-140889]", "% Inhibition": 5.118}, {"molecule": "NC(=O)COc1c(C2CCN(CCCCNC(=O)c3ccc(-c4ccc(Cl)cc4)c(O)c3)CC2)ccc2c1CCCC2", "note": "[TCMDC-133379]", "% Inhibition": 84.67}, {"molecule": "Cc1[nH]c(C)c(-c2ccc(C(F)(F)F)cc2)c(=O)c1Br", "note": "[TCMDC-137429]", "% Inhibition": 90.2}, {"molecule": "CCn1c(Cc2ccccc2)nnc1Sc1ccc([N+](=O)[O-])c(C#N)c1", "note": "[TCMDC-135236]", "% Inhibition": 79.04}]}]}
